# Laboratory results as given in the supplement of paper PMC7156485.
# ± gives the standard deviation of the averaged measurements.
# Assays:
# Details in all cases: concentration: 10 µM; 24 h
# HCC1569 [1] = test: cell number relative to DMSO (% of DMSO); higher = more cells (less growth inhibition / toxicity)
# Procedure, shortened: (§1)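 Using 384-well plates with 800 cells per well in RPMI plus 10% FBS, HCC1569 and TDF cells were exposed to compounds at 10 µM, in triplicate, for 24 h at 37 °C. Imaging of six fields per well at ×10 followed H1.0 and DAPI staining. The reported quantity, H1.0 nuclear intensity or cell number, is a median of replicates given as percent of the plate control, and HCC1569 values were smoothed for positional effects.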
# TDF [2] = test: as above
# Procedure, shortened: as §1
# TDF [3] = test: H1.0 immunofluorescence intensity relative to DMSO (% of DMSO); higher = stronger H1.0 induction, active = 120 or more
# Procedure, shortened: as §1
# HCC1569 [4] = test: H1.0 immunofluorescence intensity relative to DMSO (% of DMSO); higher = stronger H1.0 induction, active = 140 or more
# Procedure, shortened: as §1
# 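Wherever H1.0 immunofluorescence intensity relative to DMSO is given: TDF is a line of transformed human dermal fibroblasts of mesenchymal origin.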
# 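Wherever cell number relative to DMSO is given: TDF denotes transformed human dermal fibroblasts of mesenchymal origin.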
SMILES,cell number (HCC1569 [1]),cell number (TDF [2]),H1.0 immunofluorescence intensity (TDF [3]),H1.0 immunofluorescence intensity (HCC1569 [4])
"CCCCCC=CCC=CCC=CCC1OC1CCCC(=O)O (centres undefined) [5,6-Epoxyeicosatrienoic acid]",101,108,89.4 (inactive),103 (inactive)
NC(CC(=O)[O-])C(=O)O.NC(CC(=O)[O-])C(=O)O.[Mg+2] [magnesium bis[(3S)-3-amino-3-carboxypropanoate]],101,102,94.5 (inactive),109 (inactive)
CC(=O)NC(CSCC=C(C)CCC=C(C)CCC=C(C)C)C(=O)O (centres undefined) [Acetyl-farnesyl-cysteine],100,104,97.2 (inactive),96.3 (inactive)
O=C(COc1ccc(Cl)cc1)NC1CCC(NC(=O)COc2ccc(Cl)cc2)CC1 (centres undefined),104,100,90.5 (inactive),92.9 (inactive)
"N#Cc1cccc(-c2c[nH]c3ncnc(N4CCOCC4)c23)c1 [3-(4-morpholino-7H-pyrrolo[2,3-d]pyrimidin-5-yl)benzonitrile]",107,110,86.3 (inactive),80.8 (inactive)
COc1cc(Cc2cnc(N)nc2N)cc(OC)c1OC [Trimethoprim],99 ± 1.6,95.9 ± 2.8,106 (inactive),107 (inactive)
CC(O)C(=O)C1=Nc2c([nH]c(N)nc2=O)NC1 (centres undefined) [Sepiapterin],105,113,97.4 (inactive),99.1 (inactive)
COC(=O)C(=C1OC(=O)C(c2ccccc2)=C1O)c1ccccc1 [Vulpinic acid],98.5,95.3,89.4 (inactive),91.2 (inactive)
CC(C)Cn1c(=O)n(C)c(=O)c2[nH]cnc21 [3-Isobutyl-1-methylxanthine],114,118,90.5 (inactive),88.2 (inactive)
Cc1nc2ccc(Oc3ccc(F)cc3)cc2c(=O)n1C[C@H]1CCCN(C(C)C)C1.Cl,94.1,105,117 (inactive),102 (inactive)
CCC(=O)N1CCN(C(=O)c2ccccc2)CC1,106,111,94.2 (inactive),89.3 (inactive)
Cl.NC(N)=NC(N)=Nc1cccc(Cl)c1 [1-(m-Chlorophenyl)-biguanide hydrochloride],102,97.2,93.4 (inactive),97.1 (inactive)
CCCCCC=CCC=CCC=CCCCCCCC(=O)O [Dihomo-γ-linolenic acid],99.6,98.6,96.3 (inactive),97.7 (inactive)
"O=C(O)Cc1ccc(O)c(O)c1 [3,4-Dihydroxyphenylacetic acid]",104,102,95.9 (inactive),96.6 (inactive)
Cc1ccccc1C=CC1=NCCN1.O=C(O)C(=O)O [Metrazoline oxalate],96.3,81,102 (inactive),124 (inactive)
CC(=O)Oc1cc(C(C)C)c(OCCN(C)C)cc1C.Cl [Moxisylyte hydrochloride],105,104,91.4 (inactive),94.4 (inactive)
O=C(NCCCNc1nc(Nc2cccc(NC(=O)N3CCCC3)c2)ncc1I)c1cccs1,62,42.3,114 (inactive),134 (inactive)
COCCCCC(=NOCCN)c1ccc(C(F)(F)F)cc1.O=C(O)C=CC(=O)O [Fluvoxamine maleate],98.6,97.1,95.3 (inactive),92.4 (inactive)
CN1CCCC1CCOC(C)(c1ccccc1)c1ccc(Cl)cc1 (centres undefined) [Clemastine],99.4,97.3,102 (inactive),112 (inactive)
C=CCCCCCCCCCCC(=O)O [12-Tridecenoic acid],99.7,91.7,106 (inactive),98.7 (inactive)
COc1cc2nc(N3CCN(C(=O)C4=CC5C=CC4CC5)CC3)nc(N)c2cc1OC (centres undefined) [Prazobind],101,102,95.3 (inactive),93.2 (inactive)
CCNC1CC(C)S(=O)(=O)c2sc(S(N)(=O)=O)cc21.Cl (centres undefined) [Dorzolamide.HCl],97,87.9,100 (inactive),95.5 (inactive)
Cc1cnc(-c2cc(N3CCN(C(=O)CCS(C)(=O)=O)CC3)ncc2Cl)c(C)c1.Cl,103,103,83.9 (inactive),104 (inactive)
CCCCS(=O)(=O)N[C@@H](Cc1ccc(OCCCCC2CCNCC2)cc1)C(=O)O.Cl.O,99.8,102,97.7 (inactive),104 (inactive)
CN1CCN(c2nc3cc(C(F)(F)F)ccc3n3cccc23)CC1.O=C(O)C=CC(=O)O,99.3,104,103 (inactive),113 (inactive)
Cc1cnc(C(=O)O)c[n+]1[O-] [Acipimox],100,108,95.2 (inactive),104 (inactive)

SMILES,cell number (HCC1569 [1]),cell number (TDF [2]),H1.0 immunofluorescence intensity (TDF [3]),H1.0 immunofluorescence intensity (HCC1569 [4])
COc1ccc2c(OC)c3ccoc3nc2c1OC [Skimmianine],100,98.2,99.1 (inactive),96.2 (inactive)
CC(C=CC=C(C)C=CC1=C(C)C(=O)CCC1(C)C)=CC=CC=C(C)C=CC=C(C)C=CC1=C(C)C(=O)CCC1(C)C [Canthaxanthin],102 ± 4.6,104 ± 3.5,90 (inactive),106 (inactive)
CC(C)(C)OC(=O)CN(Cc1ccc(Cl)cc1)Cc1ccc([N+](=O)[O-])s1,100,105,102 (inactive),99 (inactive)
COC(=O)C1=C(C#N)NC(C)=C(C(=O)OC(C)C)C1c1cccc([N+](=O)[O-])c1 (centres undefined),89.8,97.4,98.2 (inactive),123 (inactive)
COC1C(OC(=O)C=CC=CC=CC=CC(=O)O)CCC2(CO2)C1C1(C)OC1CC=C(C)C (centres undefined) [Fumagillin],104 ± 1.1,98.7 ± 8.4,98.9 (inactive),91.2 (inactive)
CC(N)C12CC3CC(CC(C3)C1)C2 (centres undefined) [Rimantadine],99.7,107,93.4 (inactive),112 (inactive)
Cc1ncc([N+](=O)[O-])n1CC(C)O (centres undefined) [Secnidazole],102,96.6,93.5 (inactive),107 (inactive)
COc1ccccc1OCC(O)CO (centres undefined) [Guaifenesin],102,102,98 (inactive),116 (inactive)
"O=C(Nc1cccc(-c2ccccc2)c1)OC1CCCCC1 [cyclohexyl [1,1'-biphenyl]-3-ylcarbamate]",105,94.2,93.4 (inactive),88.6 (inactive)
CC(C)(O)CCC(O)C(C)(O)C1CCC2(O)C3=CC(=O)C4CC(O)C(O)CC4(C)C3CCC12C (centres undefined),102,97,102 (inactive),94.8 (inactive)
COc1cccc(OC)c1OCCNCC1COc2ccccc2O1.Cl (centres undefined) [WB-4101 hydrochloride],102,101,93.7 (inactive),93.3 (inactive)
CN(Cc1ccc(C(C)(C)C)cc1)Cc1cccc2ccccc12 [Butenafine],101,92.9,104 (inactive),100 (inactive)
Cn1nnc2c(C(N)=O)ncn2c1=O [Temozolomide],105,91.4,105 (inactive),101 (inactive)
CCOC(=O)C1=C(C)NC(C)=C(C(=O)OC)C1c1cccc(Cl)c1Cl (centres undefined) [Felodipine],102 ± 2.2,117.1 ± 0.85,86.3 (inactive),97.5 (inactive)
CCN1CCCC1CNC(=O)c1cc(S(=O)(=O)CC)c(N)cc1OC (centres undefined) [Amisulpride],107,84.5,104 (inactive),96.7 (inactive)
O=C(O)/C=C/c1ccc(O)c(O)c1 [Caffeic acid],98.5 ± 1.5,99.8 ± 4.1,94.5 (inactive),96.2 (inactive)
Nc1ccc(S(=O)(=O)Nc2ncccn2)cc1 [Sulfadiazine],101,108,95.6 (inactive),96.7 (inactive)
"CC(=O)Oc1ccccc1C(=O)Nc1ncc([N+](=O)[O-])s1 [2-{[(5-nitro-1,3-thiazol-2-yl)amino]carbonyl}phenyl acetate]",89.4,95.5,98.5 (inactive),103 (inactive)
O=C(O)C(O)C(O)C(=O)O.O=C(c1ccc(F)cc1)C1CCN(CCn2c(=O)[nH]c3ccccc3c2=O)CC1 [Ketanserin tartrate],96.9,93.1,106 (inactive),104 (inactive)
"CCCCCCCCC=CCCCCCCCC(=O)OCC(CO)OC(=O)CCCCCCCC=CCCCCCCCC (centres undefined) [1,2-Dioleoyl-glycerol (18:1)]",100,104,95.2 (inactive),101 (inactive)
N#CC(=Cc1ccc(O)c(O)c1)C(=O)Nc1ccccc1 [Tyrphostin AG 494],87.1,94.9,88 (inactive),108 (inactive)
CC(C)NCC(O)COc1ccc(CC(N)=O)cc1 (stereo not drawn) [S(-)-Atenolol],101,105,92.2 (inactive),96.4 (inactive)
CNS(=O)(=O)Cc1ccc2[nH]cc(CCN(C)C)c2c1.O=C(O)CCC(=O)O [Sumatriptan Succinate],98,106,90.9 (inactive),114 (inactive)
CC(=O)OCC(=O)NCCCOc1cccc(CN2CCCCC2)c1.Cl [Roxatidine acetate.HCl],107,95.7,103 (inactive),99 (inactive)
CN1CCC(=C2c3ccccc3C=Cc3ccccc32)CC1.Cl [Cyproheptadine hydrochloride],98,97.3,111 (inactive),120 (inactive)
